Assay results as given in PubChem BioAssay (NCI).
Compounds without any hit were thinned out: in the full panel of roughly 79,000, 15% have a hit. The source made the active and inactive calls. Cut-off read from the data, not from the text of the source: active = growth inhibition above about 70%; inactive = the rest.

Assays:
[1] = NCI Yeast Anticancer Drug Screen. Data for the mec2-1 strain (AID 157); settings: S. cerevisiae mec2-1 strain, hits give high values
In short: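 Yeast mec2-1 mutant treated with compound. Readout: growth inhibition vs vehicle controls.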

[2] = NCI Yeast Anticancer Drug Screen. Data for the rad14 strain (AID 159);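 note: 0% = growth of vehicle-treated control cultures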; settings: S. cerevisiae rad14 strain growth inhibition, hits give high values
In short: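 Yeast cells carrying a defined DNA-repair defect were exposed to compounds, and growth inhibition was calculated relative to vehicle-treated control cultures.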

[3] = NCI Yeast Anticancer Drug Screen. Data for the sgs1 mgt1 strain (AID 161);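 note: 0% = growth of cultures given vehicle only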; settings: S. cerevisiae sgs1 mgt1 strain, hits give high values
In short: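 Mutant yeast exposed to compound; growth scored against vehicle-only wells.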

[4] = NCI Yeast Anticancer Drug Screen. Data for the CLN2oe strain (AID 163);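 note: 0% = growth of vehicle-only control cultures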; settings: S. cerevisiae CLN2oe strain, hits give high values
In short: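 Read-out: yeast growth inhibition, expressed relative to vehicle-only controls. The strain bears an engineered cell-cycle alteration.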

[5] = NCI Yeast Anticancer Drug Screen. Data for the cln2 rad14 strain (AID 165);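 note: 0% = growth equal to vehicle treated cultures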; settings: S. cerevisiae cln2 rad14 strain, hits give high values
In short: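 cln2 rad14 yeast strain; compound exposure; growth inhibition read vs vehicle controls.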

[6] = NCI Yeast Anticancer Drug Screen. Data for the bub3 strain (AID 167); settings: S. cerevisiae bub3 mutant strain, hits give high values
In short: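 Compounds were applied to a genetically altered yeast strain carrying a cell-cycle control defect. Growth inhibition was scored against vehicle-treated controls.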

[7] = NCI Yeast Anticancer Drug Screen. Data for the wt2 strain (AID 169);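 note: 0% = growth of vehicle-treated yeast cultures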; settings: S. cerevisiae wt2 strain growth inhibition, hits give high values
In short: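 Read-out: growth inhibition versus vehicle-treated control cultures after compound exposure of the yeast strain.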

[8] = NCI Yeast Anticancer Drug Screen. Data for the mlh1 strain (AID 171);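 note: 0% = growth of vehicle-treated control cultures of the same strain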; settings: S. cerevisiae mlh1 strain growth inhibition, hits give high values
In short: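 Read-out: growth inhibition versus vehicle controls. Strain: engineered yeast with a defined DNA repair or cell cycle defect, compound-treated.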

[9] = NCI Yeast Anticancer Drug Screen. Data for the mlh1 rad18 strain (AID 175); settings: S. cerevisiae mlh1 rad18 strain growth inhibition, hits give high values
In short: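 Yeast w/ defined DNA-repair lesions; compound exposure; growth vs vehicle controls → % inhibition.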

[10] = NCI Yeast Anticancer Drug Screen. Data for the rad18 strain (AID 177); settings: S. cerevisiae rad18 mutant growth inhibition, hits give high values
In short: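 Readout: growth inhibition vs vehicle controls. Cells: genetically altered yeast strain, DNA repair defect.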

[11] = NCI Yeast Anticancer Drug Screen. Data for the rad52 strain (AID 147);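 note: 0% = growth of vehicle-treated control cultures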; settings: S. cerevisiae rad52 mutant growth inhibition, hits give high values
In short: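 Read-out: growth inhibition versus vehicle-treated controls. Cells were a DNA repair-deficient yeast strain treated with compounds.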

[12] = NCI Yeast Anticancer Drug Screen. Data for the wt1 strain (AID 149);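 note: 0% = growth of vehicle-treated wt1 cultures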; settings: S. cerevisiae wt1 strain (SPY 50644) growth inhibition, hits give high values
In short: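 Yeast wt1 strain exposed to compounds; growth inhibition measured relative to vehicle-treated controls.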

[13] = NCI Yeast Anticancer Drug Screen. Data for the rad50EPP+ strain (AID 151);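 note: 0% = growth of vehicle-treated control cultures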; settings: S. cerevisiae rad50 mutant strain, hits give high values
In short: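 Growth inhibition read against vehicle controls in rad50EPP+ yeast, a strain altered in DNA damage repair, after compound exposure.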

[14] = NCI Yeast Anticancer Drug Screen. Data for the mgt1 strain (AID 153); settings: S. cerevisiae mgt1 mutant growth inhibition, hits give high values
In short: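 mgt1 yeast grown with test compound; read-out is growth inhibition versus vehicle-treated cultures.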

[15] = NCI Yeast Anticancer Drug Screen. Data for the rad50 strain (AID 155);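 note: 0% = growth of vehicle-only cultures of the same strain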; settings: S. cerevisiae rad50 strain growth inhibition, hits give high values
In short: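 Yeast carrying a defined DNA repair defect were exposed to test compounds, and growth was compared with vehicle-treated controls to give percent inhibition.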

[16] = NCI Yeast Anticancer Drug Screen. Data for the sgs1 strain (AID 173);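 note: 0% = growth of vehicle-only control cultures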; settings: S. cerevisiae sgs1 mutant, hits give high values
In short: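 Read-out: yeast growth inhibition relative to vehicle controls, following compound exposure of a strain with a defined DNA repair/cell cycle alteration.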

[17] = at 5.0 µM (retest, dose inferred, filed as 0.5)
[18] = at 50.0 µM (retest, dose inferred, filed as 5.0)

Measured: growth inhibition

Cc1c(C2=C(Br)C(=O)N(C)C2=O)c(=O)n(C)c(=O)n1C
active: [1]; at 100.0 µM 94% | [2]; at 100.0 µM 91% | [6]; at 100.0 µM 91% | [7]; at 100.0 µM 95% | [8]; at 100.0 µM 97% | [9]; [18] 84% | [9]; at 50.0 µM 91.7% | [10]; at 11.0 µM 75% | [10]; at 33.0 µM 88% | [10]; at 100.0 µM 96%
inactive: [1]; [17] -3% | [1]; at 11.0 µM 26% | [1]; at 33.0 µM 45% | [1]; [18] 20% | [1]; at 50.0 µM 56.1% | [2]; at 1.2 µM 5% | [2]; at 3.7 µM 13% | [2]; at 11.0 µM 28% | [2]; at 33.0 µM 47% | [3]; [17] 0% | [3]; [18] 5% | [3]; at 50.0 µM 58.6% | [4]; at 1.2 µM -2% | [4]; at 3.7 µM 0% | [4]; at 11.0 µM 1% | [4]; at 33.0 µM 10% | [4]; at 100.0 µM 44% | [5]; [17] 20% | [5]; [18] -14% | [5]; at 50.0 µM 3.95% | [6]; at 1.2 µM 1% | [6]; at 3.7 µM 4% | [6]; [17] 6% | [6]; at 11.0 µM 18% | [6]; at 33.0 µM 47% | [6]; [18] 57% | [6]; at 50.0 µM 28.1% | [7]; at 1.2 µM 0% | [7]; at 3.7 µM 3% | [7]; at 11.0 µM 11% | [7]; at 33.0 µM 39% | [8]; at 1.2 µM 0% | [8]; at 3.7 µM 3% | [8]; at 11.0 µM 13% | [8]; at 33.0 µM 48% | [9]; [17] 4% | [10]; at 1.2 µM 17% | [10]; at 3.7 µM 46%

O=C(O)c1ccccc1NC(=S)c1ccccc1
inactive: [11]; at 1.2 µM -5% | [11]; at 3.7 µM -1% | [11]; at 11.0 µM -4% | [11]; at 33.0 µM 7% | [11]; at 100.0 µM 67% | [12]; at 1.2 µM 4% | [12]; at 3.7 µM 1% | [12]; at 11.0 µM -4% | [12]; at 33.0 µM -5% | [12]; at 100.0 µM 26% | [13]; at 1.2 µM 13% | [13]; at 3.7 µM 14% | [13]; at 11.0 µM 34% | [13]; at 33.0 µM 53% | [14]; at 1.2 µM 5% | [14]; at 3.7 µM 0% | [14]; at 11.0 µM -3% | [14]; at 33.0 µM 18% | [15]; at 1.2 µM -3% | [15]; at 3.7 µM -26% | [15]; [17] 53% | [15]; at 11.0 µM -20% | [15]; at 33.0 µM -11% | [15]; at 50.0 µM 4.25% | [1]; at 1.2 µM -31% | [1]; at 3.7 µM -10% | [1]; [17] 63% | [1]; at 11.0 µM -26% | [1]; at 33.0 µM -23% | [1]; at 50.0 µM 11.6% | [1]; at 100.0 µM 10% | [2]; at 1.2 µM 2% | [2]; at 3.7 µM 4% | [2]; at 11.0 µM -4% | [2]; at 33.0 µM 17% | [2]; at 100.0 µM 68% | [3]; [17] -20% | [3]; [18] 65% | [3]; at 50.0 µM -0.55% | [4]; at 1.2 µM 0% | [4]; at 3.7 µM 11% | [4]; at 11.0 µM 6% | [4]; at 33.0 µM 10% | [4]; at 100.0 µM 33% | [5]; [17] 27% | [5]; [18] 54% | [5]; at 50.0 µM 1% | [6]; at 1.2 µM -16% | [6]; at 3.7 µM -12% | [6]; [17] 16% | [6]; at 11.0 µM 0% | [6]; at 33.0 µM 5% | [6]; at 50.0 µM 17.4% | [7]; at 1.2 µM -1% | [7]; at 3.7 µM 5% | [7]; at 11.0 µM 1% | [7]; at 33.0 µM 1% | [7]; at 100.0 µM 42% | [16]; at 1.2 µM -18% | [16]; at 3.7 µM -6% | [16]; at 11.0 µM -12% | [16]; at 33.0 µM -4% | [16]; at 100.0 µM 53% | [9]; [17] 43% | [9]; at 50.0 µM 1.6% | [10]; at 1.2 µM -16% | [10]; at 3.7 µM -4% | [10]; at 11.0 µM -8% | [10]; at 33.0 µM 16% | [10]; at 100.0 µM 69%
active: [13]; at 100.0 µM 83% | [14]; at 100.0 µM 81% | [15]; [18] 97% | [15]; at 100.0 µM 83% | [1]; [18] 96% | [6]; [18] 79% | [6]; at 100.0 µM 70% | [9]; [18] 99%
